Test results taken from PubChem BioAssay.
“And” between values parts separate entries of the source, which are not always exact repeats. Equal values may be shown once. The source made the active and inactive calls. Unless noted, no stated cut-off is given here; in the data, active means parasite load remaining mostly below about 12% (no sharp cut-off); inactive means mostly above about 10%.

Columns and labels:
[1] = P. berghei load reduction in hepatocytes – cell-based, HepG2, luciferase luminescence, HepG2 viability, primary screen (AID 624349);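 further: 100% = mean of DMSO negative control wells on the same plate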; details: P. berghei liver stage in HepG2, luciferase luminescence, concentration not given here; parasite load remaining: stronger effect = lower value; viability: measured here: HepG2 viability without parasites
[2] = Wnt pathway potentiators raising nuclear beta-catenin – imaging, WNT3A-conditioned medium, mouse C2C12, NPC library, primary screen (AID 1117326; in the data active means nuclear beta-catenin stimulation mostly above about 4.2%, no sharp cut-off; inactive means mostly below about 10%); details: stronger effect = higher value
[3] = stimulators of insulin release from INS-1E, primary screen, cell-based, 5 mM glucose, NPC library (AID 1117329;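 active means compound raises insulin release from rat beta cells at 5 mM glucose, no numeric limit stated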); details: rat INS-1E insulin secretion, at 10 µM, stronger effect = higher value
[4] = growth inhibition of GSK3B-pretreated HCT116 cells – cell-based, CellTiter-Glo, 0.2 to 20 µM (AID 1117336;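 active means compounds lowering colon cancer cell viability after pretreatment blocking the GSK3B kinase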); details: HCT116 viability after GSK3B inhibitor, at 20 µM, stronger effect = higher value
[5] = inhibition of endothelial tube formation, primary screen, imaging, VEGF stimulated, CD31 staining, tube area, NPC library (AID 1117340;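 active means compound that reduces growth-factor-driven endothelial tube area in a mixed cell culture, no cutoff stated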); details: VEGF-stimulated ADSC/ECFC co-culture, at 10 µM, stronger effect = higher value
[6] = GLP1 release stimulators, primary, NCI-H716, NPC library (AID 1117341;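 active means compound raises GLP1 secretion from the human gut endocrine cells, with no numeric limit stated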); details: NCI-H716 cells, at 10 µM, stronger effect = higher value
[7] = HCT116 colon cancer cell growth inhibition, primary screen, CellTiter-Glo luminescence, NPC library (AID 1117342;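 active means compounds that lower survival of HCT116 colon cancer cells in the luminescence readout, no numeric limit stated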); details: at 20 µM (top of the series)
[8] = reduced SW480 viability measured with CellTiter-Glo, NPC library, primary (AID 1117343;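 active means compounds that lower viability of the colon cancer cells in the luminescence readout, with no numeric limit stated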); details: CellTiter-Glo luminescence; at 20 µM (top of the series) unless noted
[9] = NPC library primary testing for decreased DLD-1 cell viability via CellTiter-Glo (AID 1117346;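 active means compounds that lower survival of DLD-1 colon cancer cells in the luminescence readout, no cutoff given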); details: DLD-1 viability, CellTiter-Glo luminescence; at 20 µM (top of the series)
[10] = EMT-state selective cytotoxicity in co-culture – imaging, PC-3E GFP, TEM4-18 mCherry, primary screen (AID 1345086;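 active means compounds killing one labelled cell type while sparing the other, by normalised counts and ratio limits, not self-fluorescent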;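 on all read-outs here: cells exposed to compound for 72 h before imaging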;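 on red/green cell ratio (normalised): normalised mesenchymal count divided by normalised epithelial count so high means epithelial killing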); details: PC-3E GFP / TEM4-18 mCherry co-culture, imaging cell counts, at 1 µM; for red/green cell ratio (normalised): actives lie on both sides, counts scaled to control wells, 1 = unselective
[11] = viability loss with induced miR-34 in A549 – imaging, A549 dox-inducible miR-34, nuclei and caspase counts, primary screen (AID 1347080;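 active means compounds whose cell count with miR-34 switched on is under 0.7 times the count with it off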); details: A549 miR-34 inducible, Hoechst nuclei count, 48 h
[12] = MELAS cybrid and Rieske KO viability enhancers – cell-based, MELAS cybrids, Rieske KO mouse fibroblasts, CellTiter-Glo, primary screen (AID 1508586;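 active means mean z-score across replicates of 1.96 or higher in either the MELAS or the Rieske mutant cell line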;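 further: z relative to plate mean and SD of compound and empty wells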); details: low glucose
[13] = growth inhibition, single agent or in combination, cell-based, chromothripsis tumors, cisplatin or BGB combos (AID 1671449; in the data active means inhibition above about 80%;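 further: cells exposed for 96 hours; 0% = vehicle DMSO and 100% = killing by high DMSO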); details: LFS_MB_P medulloblastoma cells
[14] = growth inhibition, single agent and combos, cell-based, chromothripsis tumors, cisplatin or BGB combos (AID 1671450; in the data active means inhibition above about 80%;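 further: cells exposed to compound for four days; 0% = vehicle DMSO and 100% = cell killing by high DMSO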); details: HDN33 neuroblastoma cells, stronger effect = higher value
[15] = growth inhibition, single agents and combos, ICB984, cell-based, cisplatin or BGB combos, synergistic combos for chromothripsis tumors (AID 1671451; call rule not given here;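 further: cells exposed for 96 hours before readout; 0% = vehicle DMSO and 100% = killing by high DMSO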); details: ICB984 medulloblastoma cells, drug combinations, stronger effect = higher value
[16] = growth inhibition, single agents and combos, HTB85, cell-based, BGB or cisplatin IC20 combos, synergistic combos for chromothripsis tumors (AID 1671453; in the data active means inhibition above about 80%;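 further: cells exposed for 96 hours before readout; 0% = vehicle DMSO and 100% = high DMSO killing control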); details: HTB85 osteosarcoma cells, drug combinations, stronger effect = higher value
[17] = growth inhibition, MDA-MB-436, cell-based, BGB or cisplatin combos, synergistic combos for chromothripsis tumors (AID 1671458; call rule not given here;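 further: cells exposed for 96 hours; 0% = vehicle DMSO and 100% = killing by high DMSO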); details: MDA-MB-436 breast carcinoma growth inhibition, drug combinations, stronger effect = higher value
[18] = target: NAD(+) hydrolase SARM1 (Homo sapiens) (UniProt Q6SZW1); assay: blocking NAD cleavage by SARM1 SAM-TIR – cell lysate, NAD-Glo luminescence (AID 1508614;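 active means compound whose remaining NAD level is above about 45 nM, limit read from the data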); details: SAM-TIR HEK293T lysate NADase, at 1 µM, stronger effect = higher value
[19] = compounds altering viability of human ES cells (AID 493140; call rule not given here;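 further: cells exposed to compounds for four days before counting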); details: human embryonic stem cell survival screen; stronger effect = higher value
[20] = measured here: epithelial PC-3E GFP cell survival
[21] = measured here: mesenchymal TEM4-18 mCherry cell survival
[22] = stronger effect = lower value, cell number ratio, induced over uninduced
[23] = measured here: relative caspase fold change +Dox/-Dox
[24] = measured here: total cells with miR-34 induction, stronger effect = lower value
[25] = measured here: total cells without miR-34 induction
[26] = MELAS cybrid survival, CellTiter-Glo 48 h, stronger effect = higher value
[27] = Rieske KO mouse fibroblast survival, CellTiter-Glo 72 h

Sequence of NAD(+) hydrolase SARM1 (Homo sapiens) (Q6SZW1 whole entry, looked up): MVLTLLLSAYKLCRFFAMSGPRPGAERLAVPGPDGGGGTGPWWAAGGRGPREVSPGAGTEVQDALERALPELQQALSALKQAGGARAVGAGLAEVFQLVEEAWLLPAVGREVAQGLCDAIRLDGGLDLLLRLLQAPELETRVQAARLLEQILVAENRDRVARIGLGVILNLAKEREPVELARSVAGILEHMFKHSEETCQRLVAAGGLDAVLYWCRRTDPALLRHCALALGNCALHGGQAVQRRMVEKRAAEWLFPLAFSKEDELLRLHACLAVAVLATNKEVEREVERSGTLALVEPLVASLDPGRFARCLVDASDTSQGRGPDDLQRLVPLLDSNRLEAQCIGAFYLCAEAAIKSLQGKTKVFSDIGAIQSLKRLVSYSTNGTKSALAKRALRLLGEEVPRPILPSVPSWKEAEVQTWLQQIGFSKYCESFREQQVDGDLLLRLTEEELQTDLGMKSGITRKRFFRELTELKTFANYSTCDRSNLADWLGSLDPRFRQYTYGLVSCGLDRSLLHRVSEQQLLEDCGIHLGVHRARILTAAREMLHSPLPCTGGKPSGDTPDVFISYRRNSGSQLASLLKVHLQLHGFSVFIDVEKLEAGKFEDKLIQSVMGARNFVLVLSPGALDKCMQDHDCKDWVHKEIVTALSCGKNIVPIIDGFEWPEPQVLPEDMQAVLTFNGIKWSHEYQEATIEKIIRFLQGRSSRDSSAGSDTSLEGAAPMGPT

For CN1CCN(c2c(F)cc3c(=O)c(C(=O)O)cn(CCF)c3c2F)CC1, the parasite load remaining [1] was 13% (inactive), the viability [1] was 62.5% and the nuclear beta-catenin stimulation ([2]; at 10 µM) was 0.3% (inactive). The nuclear beta-catenin stimulation ([2]; stimulation, at 2 µM) was 0.9%, the insulin secretion stimulation [3] was -1% (inactive) and the viability decrease [4] was -13.8% (inactive). For the same molecule, the tube area decrease [5] was 12.8% (inactive), the GLP1 secretion stimulation [6] was 7.1% (inactive) and the inhibition of viability [7] was 4.1% (inactive). The viability decrease (inhibition) [8] was 4.9% (inactive), the viability decrease (inhibition) [9] was -10.7% (inactive) and the red/green cell ratio (normalised) [10] was 1.08 (inactive). The normalised cell number [10, 20] was 1.16, the normalised cell number [10, 21] was 1.24 and the fold change [11, 22] was 0.864 (inactive). It also gave a fold change [11, 23] of 1.53, a cell count [11, 24] of 9860 and a cell count [11, 25] of 11400. For the same molecule, the z-score [12, 26] was -0.514 (inactive) and -0.443 (inactive), the z-score [12, 27] was -0.857 and -0.453 and the inhibition ([13]; at 0.5 µM, stronger effect = higher value) was 2.95% (inactive). It also gave an inhibition ([13]; measured here: combination with BGB IC20, at 0.005 µM) of 20.9%, an inhibition ([13]; measured here: combination with BGB IC40, at 0.005 µM) of 16.6% and an inhibition ([13]; measured here: combination with BGB IC40, at 0.05 µM) of 22.7%. It also gave an inhibition ([13]; measured here: combination with cisplatin, at 0.5 µM, stronger effect = higher value) of -9.55%, an inhibition ([13]; measured here: combination with cisplatin, at 5 µM, stronger effect = higher value) of 1.02% and an inhibition ([14]; BGB combo, at 5 µM) of 17.4%. For the same molecule, the inhibition ([14]; at 0.5 µM) was 15.1% (inactive), the inhibition ([14]; cisplatin combo, at 5 µM) was 34.1% and the inhibition ([14]; measured here: with BGB IC20 combination, at 0.5 µM) was 12.4%. The inhibition ([14]; measured here: with cisplatin IC20 combination, at 0.5 µM) was 22.9%, the inhibition ([14]; single agent, at 5 µM) was 6.61% and the inhibition ([15]; BGB IC20 combo, at 0.005 µM) was 3.45%. For the same molecule, the inhibition ([15]; BGB IC40 combo, at 0.005 µM) was 12%, the inhibition ([15]; BGB IC40 combo, at 0.05 µM) was 3.66% and the inhibition ([15]; at 0.5 µM) was -15.4% (inactive). The inhibition ([15]; cisplatin combo, at 0.05 µM) was 0.969%, the inhibition ([15]; cisplatin combo, at 0.5 µM) was -17.2% and the inhibition ([15]; cisplatin combo, at 5 µM) was -29.4%. For the same molecule, the inhibition ([15]; measured here: 5 uM single agent, at 5 µM) was -20.3%, the inhibition ([16]; at 0.5 µM) was 2.85% (inactive) and the inhibition ([16]; measured here: with BGB IC20, at 0.5 µM) was 3.83%. It also gave an inhibition ([16]; measured here: with BGB IC20, at 5 µM) of 4.56%, an inhibition ([16]; measured here: with cisplatin IC20, at 0.5 µM) of -12% and an inhibition ([16]; measured here: with cisplatin IC20, at 5 µM) of -2.52%. The inhibition ([16]; single agent, at 5 µM) was 7.25%, the inhibition ([17]; at 0.5 µM) was 2.48% (inactive) and the inhibition ([17]; measured here: BGB combination, at 0.5 µM) was 6.04%. The inhibition ([17]; measured here: BGB combination, at 5 µM) was -1.46%, the inhibition ([17]; measured here: cisplatin combination, at 0.5 µM) was -0.921% and the inhibition ([17]; measured here: cisplatin combination, at 5 µM) was -0.504%.
For COc1ccc2[nH]c(S(=O)Cc3ncc(C)c(OC)c3C)nc2n1 (centres undefined), the parasite load remaining [1] was 0.57% (active), the viability [1] was 93% and the nuclear beta-catenin stimulation ([2]; at 10 µM) was 5.2% (inactive). For the same molecule, the nuclear beta-catenin stimulation ([2]; stimulation, at 2 µM) was -0.9%, the insulin secretion stimulation [3] was 4.2% (inactive) and the viability decrease [4] was 16.5% (inactive). The tube area decrease [5] was 14.1% (inactive), the GLP1 secretion stimulation [6] was 4.6% (inactive) and the inhibition of viability [7] was 4.9% (inactive). For the same molecule, the viability decrease (inhibition) [8] was -1.6% (inactive), the viability decrease (inhibition) [9] was 4.3% (inactive) and the red/green cell ratio (normalised) [10] was 1.06 (inactive). The normalised cell number [10, 20] was 1.01, the normalised cell number [10, 21] was 1.07 and the fold change [11, 22] was 0.835 (inactive). It also gave a fold change [11, 23] of 1.32, a cell count [11, 24] of 8340 and a cell count [11, 25] of 9990. For the same molecule, the z-score [12, 26] was 1.95 (inactive) and 1.02, the z-score [12, 27] was 0.213 and 2.3 and the remaining NAD [18] was 77 nM (active).
For CC(=O)c1ccc2c(c1)N(CCCN(C)C)c1ccccc1S2, the survival [19] was 4.75 (inactive), the parasite load remaining [1] was 84% (inactive) and 65.2% (inactive) and 28% (inactive) and the viability [1] was 104% and 77.6% and 98.4%. For the same molecule, the nuclear beta-catenin stimulation ([2]; at 10 µM) was 0.3% (inactive), the nuclear beta-catenin stimulation ([2]; stimulation, at 2 µM) was 1.4% and the insulin secretion stimulation [3] was 17.4% (inactive). For the same molecule, the viability decrease [4] was 50.2% (active), the tube area decrease [5] was 12.5% (inactive) and the GLP1 secretion stimulation [6] was 11.1% (inactive). For the same molecule, the inhibition of viability [7] was 55.9% (active), the viability decrease (inhibition) [8] was 110% (active) and the viability decrease (inhibition) [9] was 24.9% (inactive). The red/green cell ratio (normalised) [10] was 0.9 (inactive), the normalised cell number [10, 20] was 0.98 and the normalised cell number [10, 21] was 0.88. The fold change [11, 22] was 0.938 (inactive) and 0.873 (inactive) and 0.834 (inactive), the fold change [11, 23] was 0.931 and 1.11 and 5.05 and the cell count [11, 24] was 3460 and 8350 and 10600. The cell count [11, 25] was 3690 and 9570 and 12700, the z-score [12, 26] was -0.172 (inactive) and the z-score [12, 27] was 0.00604. The remaining NAD [18] was 10 nM (inactive).
